Assay outcomes as filed in PubChem.
Pf growth 48h: Primary qHTS for delayed death inhibitors of the malarial parasite plastid, 48 hour incubation; P. falciparum luciferase growth in erythrocytes, 48 h; Potency, µM (doses to about 28.7 µM), inactives show at the highest dose activity change, negative = inhibition, usual class: inhibitors; 310,000 tested, 5.9% active; AID 504832, 2011; note: % is set by controls: 0 for no effect and ±100 for the full control effect
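Growth was read as firefly luciferase luminescence after a 48 h, 37 C, 5% CO2 exposure of compounds to reporter-bearing P. falciparum cultures (0.1% parasitemia, 2% hematocrit final) in Albumax-supplemented RPMI 1640.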
Pf growth 96h: Primary qHTS for delayed death inhibitors of the malarial parasite plastid, 96 hour incubation. P. falciparum luciferase reporter growth, 96 h. AID 504834, 2011. Potency, µM (series often up to 28.7 µM), for inactives: top-dose activity change, negative = inhibition, actives largely listed as inhibitors. 320,000 tested, 6.9% active; note: % is set by controls: 0 for no effect and ±100 for the full control effect
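Delayed-death screen, second-generation endpoint: infected erythrocytes, 2% hematocrit, 0.05% parasitemia final; 96 hours at 37 C, 5% CO2; luciferase detection reagent; luminescence decrease equals reduced growth.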
Sm TGR inh: qHTS Assay for the Inhibitors of Schistosoma Mansoni Peroxiredoxins | Schistosoma mansoni thioredoxin glutathione reductase (TGR), Q962Y6 | purified TGR, DTNB reduction, TNB absorbance 405 nm | Potency, µM (highest dose often 114 µM), inactives show at the top dose activity change, negative = inhibition, hits mostly inhibitors | 360,000 tested, 3% active; note: % is set by controls: 0 for no effect and ±100 for the full control effect; nearly all actives have a fitted effect of over 60% in size
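TGR 20 nM + NADPH 100 uM (dispensed conc.), cpd preinc 15 min RT; start with NADPH (500 uM addition) then DTNB (15 mM addition). Kinetic TNB absorbance, 405 nm filter. Four-parameter Hill fit across titration.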
SARS PLP yeast: qHTS of Yeast-based Assay for SARS-CoV PLP; 330,000 tested, 0.19% active; Potency, µM (doses to about 32.9 µM), for inactives: at the top dose activity, positive = growth rescue, actives largely listed as activators; S. cerevisiae expressing SARS-CoV PLpro, growth rescue; calls by dose curve; note: 0% is about no effect; nearly all actives have a fitted effect of over 55% in size
Numbers without * were called inactive; i = inactive; u = inconclusive; x = no result given; ! = a repeat was not active; [ ] = remark or other dose. Sampled rows, rich in hits. Any-hit rate of the full collection: about 12%. Unless noted, calls come from the whole dose curve; as a rule, active = well fitted curve in the direction sought with a large enough effect; inconclusive = small, poorly fitted or top-dose-only effect, or another doubt; inactive = no such curve, though single readings can be large; an effect the other way counts as inactive or inconclusive. Potency is the fitted concentration of half-maximal effect.

SMILES	Pf growth 48h	Pf growth 96h	Sm TGR inh	SARS PLP yeast
CCOc1cccc(/C=C/c2ccc3cccc(O)c3n2)c1O	-3.5%[0.00184 µM]	8.28µM*	4.3%	-3.7%
Cc1cc(C(=O)NNC(=O)c2ccc(Cl)cc2Cl)c(C)o1	15.6%	21.7%	0.2%	-0.7%
CN(C)CCNCc1ccc(OC2CCCC2)cc1	x	9.28µM*	5.3%	-3.3%
CCOc1c(OC(C)=O)ccc(/C=C/c2ccc3cccc(OC(C)=O)c3n2)c1[N+](=O)[O-]	6.57µM*	8.28µM*	-22.7%	0.9%
Cc1ccc(C(=O)Nc2cccc3[nH]c(C(F)(F)F)nc23)cc1	7.6%	-13.1%	0.0%	-5.5%
C=CCn1c(SCC(=O)NCC)nc2sc3c(c2c1=O)CCC3	7.38µM*	u	-0.9%	-1.5%
CCC1CCCCN1S(=O)(=O)c1ccc(C(=O)Nc2nnc(C3CC3)o2)cc1 (stereo not drawn)	13.1µM*	u	0.4%	12.8%
CCOC(=O)C(C)Sc1nnc(Cc2cc(=O)[nH]c(=O)[nH]2)n1-c1ccc(OCC)cc1 (stereo not drawn)	x	9.28µM*	-20.9%	-3.8%
Cc1oc(-c2ccc(Cl)cc2)nc1CN1CCC(C(=O)NCCCN2CCOCC2)CC1	u	u	-4.9%	-9.8%
Cc1oc(-c2cccc(Cl)c2)nc1CN1CCC(C(=O)NCc2cccnc2)CC1	2.62µM*	29.4%	-2.9%	-1.8%
Cc1cc(Nc2cc(Cl)ccc2C)n2nc(-c3ccccc3)nc2n1	x	x	5.1%	x
Cc1ccc(Nc2nnc(SCC(=O)NC3CCS(=O)(=O)C3)s2)c(C)c1 (stereo not drawn)	u	2.62µM*	1.9%	-0.7%
O=C(c1cc(-c2ccccn2)nc2c(Cl)cccc12)N1CCN(C(=O)C2CCCO2)CC1 (stereo not drawn)	-16.0%	x	-11.3%	2.5%
CC(=O)N(CCC(c1ccco1)C(C)C)Cc1ccc(Cl)cc1 (stereo not drawn)	u	u	20µM*	0.5%
Cc1sc2nc(CN3CCCC3)nc(N3CCN(S(=O)(=O)c4ccccc4)CC3)c2c1C	10.4µM*	4.65µM*	-32.8%	-7.1%
c1ccc(NC2=NCCN2CC2CCCCCC2)cc1	u	u	2.3%	-1.1%
C=CCn1c(SCC(=O)c2c(N)n(C3CC3)c(=O)[nH]c2=O)nnc1-c1ccccc1OC	u	11.7µM*	-8.1%	2.8%
CN(CC(=O)Nc1ccc(F)cc1)S(=O)(=O)c1ccc2c(c1)c(=O)n(C)c(=O)n2C	-8.9%	-0.9%	-4.7%	-0.9%
Cc1ccc([C@@H]2CC=C(C(=O)O)[C@H](c3ccc(F)cc3)N2S(=O)(=O)c2ccc(C)cc2)cc1	32.0%	77.9%	-18.2%	-5.0%
Cc1cc(C)n(-c2nc(Nc3ccccc3C)nc(-n3nc(C)cc3C)n2)n1	2.33µM*	1.04µM*	-14.2%	-4.0%
COc1ccc(/C(C)=N/NC2=NCCN2)cc1Cl	4.65µM*	3.7µM*	-12.1%	-6.6%
O=C(CCN1CCOCC1)c1ccc(Br)cc1	-3.3%	42.2%	0.0%	-5.7%
Oc1cc2c(cc1CN1CCN(c3ccc(F)cc3)CC1)OCO2	u	0.4%	2.51µM*	0.9%
CC(OC(=O)c1ccco1)C(=O)Nc1ncc(Cl)cc1Cl (stereo not drawn)	16.8%	1.5%	0.7%	0.6%
O=C(c1ccc(Cl)cc1)c1oc2ccccc2c1CS(=O)(=O)c1ccccc1	-3.5%	10.4µM*	-12.1%	3.0%
SMILES	Pf growth 48h	Pf growth 96h	Sm TGR inh	SARS PLP yeast
O=C(Nc1ccc2nc(-c3cccs3)[nH]c2c1)c1cccs1	53.2%	x	0.6%	-6.7%
COC(=O)c1ccccc1NC(=O)CSc1nc2ccccc2nc1Cc1ccccc1OC	x	x	0.0%	x
CCOC(=O)c1ccc2c(c1)n(CC)c(/C=C/Nc1ccccc1)[n+]2CC	u	u	9.8%	-3.4%
Oc1c(Br)cc(Br)c2cccnc12	u	9.53µM*	x	x
Cc1cc(C(=O)CN2C(=O)NC(c3ccccc3)(c3ccccc3)C2=O)c(C)n1Cc1ccco1	1.31µM*	-22.0%	-17.4%	-0.4%
COc1ccc2cc(C(=O)N3CCN(Cc4ccc5c(c4)OCO5)CC3)[nH]c2c1	10.3%	13.1µM*	-30.6%	4.9%
CN(C)C(=O)C(CCN1CCC(O)(c2ccc(Cl)cc2)CC1)(c1ccccc1)c1ccccc1	2.94µM*	2.94µM*!	6.4%	-1.5%
COc1ccccc1CCC(=O)Nc1ccc2c(c1)CN(Cc1ccc(CO)o1)CC2	13.1µM*	u	u	-1.8%
Cn1c(-c2sccc2OCc2ccccc2)n[nH]c1=S	10.4µM*	u	11.7%	u
Cc1ccc(COc2ccsc2-c2n[nH]c(=S)n2C)cc1	-28.3%	0.0%	-11.1%	4.3%
CC(=O)c1cccc(OCC(=O)c2cc(C)n(-c3cc(C)on3)c2C)c1	u	30.2%	-28.5%	-18.8%
Cc1ccc(S(=O)(=O)N2[C@@H](c3ccccc3F)C(C(=O)O)=CC[C@H]2c2ccc3c(c2)OCO3)cc1	u	11.7µM*	-7.9%	2.1%
O=S(=O)(c1ccccc1F)N1CCN(Cc2cc3c(cc2O)OCO3)CC1	-16.5%	6.9%	0.708µM*	1.1%[6.58 µM]
COc1ccccc1-c1nnc(SCC(=O)c2c(N)n(C3CC3)c(=O)[nH]c2=O)n1C	u	11.7µM*	-9.4%	-3.3%
CCn1c(O)c(/C=N/NC(=O)c2ccncc2)c(=O)[nH]c1=S	14.3%	0.0%	u	1.5%
CCN(CC)C(=O)CSc1nc2c(c(=O)n(C)c(=O)n2C)n1Cc1ccccc1	x	x	4.6%	x
O=C(CSc1nc2ccccc2s1)N1c2ccccc2Sc2ccc(Cl)cc21	u	5.86µM*	-12.2%	-2.0%
O=C(NC1CCCCC1)C(c1ccc(F)cc1)N(Cc1ccco1)C(=O)Cn1nnc2ccccc21 (stereo not drawn)	-20.1%	x	-20.5%	5.6%
COc1ccc(C(=O)NC(=S)NC(C)(C)C)cc1Br	u	5.22µM*	-31.9%	u
CCCCc1nc(Cl)c(CO)n1Cc1ccc(-c2ccccc2-c2nn[nH]n2)cc1	13.5µM*!	7.57µM*	6.1%	-1.2%
COc1ccc(/C=N/Nc2cc(C)nc3c(C)cccc23)cc1	u	-17.5%	16.8%	-0.6%
COc1ccc(C(=O)OCCN2CCCCC2)cc1	20.6%	u	14.2%	3.2%
O=C(NCCc1ccccc1)c1ccc2c(c1)N(Cc1ccc(Cl)cc1)C(=O)CS2	x	x	5.5%	x
CCCCn1c(CNC(=O)C23CC4CC(CC(C4)C2)C3)nnc1SC(C)CC (stereo not drawn)	10.4µM*	u	4.6%	-0.3%
Cc1cc(C)n(C(C)Sc2ccccc2)n1 (stereo not drawn)	u	-4.0%	0.7%	-14.0%
CCOC(=O)[C@H]1[C@H]2COc3ccccc3[C@@H]2N2C(=O)c3cc(OC)c(OC)cc3NC(=O)[C@@]12C	u	u	2.0%	-2.9%
